TDP1 cell CPT: growth inhibition of DT40 Tdp1-/-;hTDP1 cells with camptothecin (screen for TDP1 inhibitors); AID 686979; actives 12% (n = 420,000); chicken DT40 Tdp1-/-;hTDP1 cells + 20 nM CPT, ATP luminescence, 48 h; Potency, µM (titrated, usually from 46.2 µM), for inactives: at the top dose activity change, negative = growth inhibition, hits mostly inhibitors; further: potency means the concentration at half of the fitted maximal effect; on the % scale 0 is the no-effect control and ±100 the full control effect; nearly all actives have a fitted effect of over 55% in size
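Chicken DT40 Tdp1-/- cells stably complemented with human TDP1 were seeded at 400 cells/well in medium containing 20 nM camptothecin, exposed to pin-transferred compounds, and grown at 37 °C for at least 48 hr. Viability was read as ATP luminescence.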
TGFb inhibitor: blocks TGF-b signaling; actives 1.2% (n = 410,000); AID 588855; HepG2 CAGA-GFP TGF-b/SMAD3 reporter, GFP fluorescence, 18 h; TGF-beta stimulated, 500 pg/mL final; Potency, µM (top dose mostly 46.1 µM), for inactives: at the highest dose activity, negative = inhibition, actives largely listed as inhibitors; further: potency means the concentration at half of the fitted maximal effect; on the % scale 0 is the no-effect control and ±100 the full control effect; nearly all actives have a fitted effect of over 65% in size
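Inhibition of TGF-beta-driven CAGA-GFP reporter expression in HEPG2 cells is measured by cellular GFP fluorescence after 18 h stimulation with 500 pg/mL recombinant TGF-beta in 1% FBS medium at 37 degrees C.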
TDP1 inh: blocks human tyrosyl-DNA phosphodiesterase 1 | Q9NUW8 | recombinant TDP1, AlphaScreen DNA substrate cleavage | Potency, µM (top dose mostly 130 µM), for inactives: top-dose activity change, negative = inhibition, most hits filed as inhibitors | actives 0.28% (n = 350,000); further: potency means the concentration at half of the fitted maximal effect; on the % scale 0 is the no-effect control and ±100 the full control effect; nearly all actives have a fitted effect of over 40% in size
Target sequence (Q9NUW8 whole entry, looked up): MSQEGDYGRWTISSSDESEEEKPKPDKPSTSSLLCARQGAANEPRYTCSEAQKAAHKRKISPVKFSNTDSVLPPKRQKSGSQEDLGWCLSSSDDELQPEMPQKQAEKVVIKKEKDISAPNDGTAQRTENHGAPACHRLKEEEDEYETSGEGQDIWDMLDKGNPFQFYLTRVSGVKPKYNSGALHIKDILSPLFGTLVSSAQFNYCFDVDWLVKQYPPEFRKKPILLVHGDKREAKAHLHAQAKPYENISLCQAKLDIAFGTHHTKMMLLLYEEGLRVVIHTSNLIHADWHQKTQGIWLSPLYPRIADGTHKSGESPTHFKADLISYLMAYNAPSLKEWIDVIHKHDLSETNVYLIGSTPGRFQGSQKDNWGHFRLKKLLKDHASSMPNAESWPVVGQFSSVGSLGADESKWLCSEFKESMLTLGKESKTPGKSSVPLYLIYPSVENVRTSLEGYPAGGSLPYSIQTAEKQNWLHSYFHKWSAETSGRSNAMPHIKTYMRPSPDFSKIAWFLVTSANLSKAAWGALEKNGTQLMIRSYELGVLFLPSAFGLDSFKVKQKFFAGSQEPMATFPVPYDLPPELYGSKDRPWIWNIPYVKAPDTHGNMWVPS
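Steps: enzyme plus compound, 15 min RT; add biotin/phosphotyrosine-FITC oligonucleotide (15 nM final), react 5 min; add donor/acceptor beads (10 ug/ml final), 10 min; read AlphaScreen. Tdp1 at 1 nM final.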
HepG2 tox-1: HepG2 cytotoxicity, counter-screen for TGF-b inhibitors | HepG2 CAGA-GFP viability, ATP luminescence, 18 h | actives 0.76% (n = 410,000) | Potency, µM (highest dose often 46.1 µM), for inactives: top-dose activity change, negative = cytotoxicity, usual class: cytotoxic | AID 588856; further: potency means the concentration at half of the fitted maximal effect
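CellTiter-Glo luminescence gave cytotoxicity after 18 hours at 37 degrees C. The cells were HepG2 CAGA-GFP in 1% FBS DMEM, stimulated with 500 pg/mL TGF-beta after compound addition. %Activity was normalised to no-cell wells (complete cell-killing) and DMSO (no toxicity), and curves were fitted and classified.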
IL-1B inflam inh: inflammasome signaling inhibition, IL-1 beta readout; THP-1 LPS/ATP IL-1B secretion, AlphaLISA, 16 h; active compounds read low; activity change, % at 57.5 µM; actives 4.7% (n = 360,000); AID 743279; in the data active means activity change below about -50%; inconclusive means mostly about -30% to -49%; further: on the % scale 0 is the no-effect control and ±100 the full control effect
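THP-1 cells pretreated 1 hr with compounds (up to 57.5 uM final), then stimulated with LPS (250 ng/mL final) plus ATP (1.25 mM final); secreted IL-1B measured by AlphaLISA after 16 hr, decreased signal indicating inhibition.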
TDP1 cell noCPT: qHTS for Inhibitors of human tyrosyl-DNA phosphodiesterase 1 (TDP1): qHTS in cells in absence of CPT | actives 15% (n = 420,000) | DT40 Tdp1-/- hTDP1 cells, no CPT, ATP luminescence, 48 h | Potency, µM (doses to about 46.2 µM), without a hit: at the highest dose activity change, negative = growth inhibition, actives largely listed as inhibitors; further: potency means the concentration at half of the fitted maximal effect; on the % scale 0 is the no-effect control and ±100 the full control effect; nearly all actives have a fitted effect of over 55% in size
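Luminescent ATP content (CellTiter-Glo) served as the growth readout. Knockout chicken DT40 cells expressing human TDP1 were exposed to compounds without camptothecin for a minimum 48 hr at 37 °C.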
TGFb CAGA inh: confirmation of TGF-b signaling inhibitors in HepG2 reporter cells; HepG2 CAGA-GFP TGF-b reporter, GFP fluorescence, 18 h; cells stimulated with TGF-beta, 500 pg/mL; shares compounds with TGFb inhibitor; Potency, µM (doses to about 46.1 µM), without a hit: top-dose activity, negative = inhibition, usual class: inhibitors; actives 63% (n = 1,600); further: potency means the concentration at half of the fitted maximal effect; on the % scale 0 is the no-effect control and ±100 the full control effect; nearly all actives have a fitted effect of over 65% in size
HepG2 tox-2: HepG2 cytotoxicity, TGF-b inhibitor counterscreen; shares compounds with TGFb inhibitor; HepG2 CAGA-GFP viability, ATP luminescence, 18 h; cells stimulated with TGF-beta, 500 pg/mL; Potency, µM (highest dose often 46.1 µM), for the others: at the highest dose activity, negative = cytotoxicity, actives largely listed as inhibitors; actives 27% (n = 1,600); AID 720535; further: potency means the concentration at half of the fitted maximal effect; on the % scale 0 is the no-effect control and ±100 the full control effect; nearly all actives have a fitted effect of over 70% in size
TGFb CCL64 inh: blocks TGF-b signaling in CCL64 reporter cells. shares compounds with TGFb inhibitor. CCL64 CAGA-GFP reporter, TGF-b stimulated, GFP fluorescence, 18 h. Potency, µM (top dose mostly 46.1 µM), for the others: at the top dose activity, negative = inhibition, usual class: inhibitors. actives 41% (n = 1,600). AID 720536; further: potency means the concentration at half of the fitted maximal effect; nearly all actives have a fitted effect of over 65% in size
TGFb COP inh: blocks TGF-b signaling in HepG2 COP reporter; shares compounds with TGFb inhibitor; HepG2 COP-GFP TGF-b reporter, GFP fluorescence, 18 h; cells stimulated by added recombinant TGF-beta; Potency, µM (highest dose often 46.1 µM), inactives show top-dose activity, negative = inhibition, usual class: inhibitors; actives 3% (n = 1,600); further: potency means the concentration at half of the fitted maximal effect; nearly all actives have a fitted effect of over 70% in size
Active calls of the source: *; ? = inconclusive; nt = no result shown; [ ] = remark or other dose. Shown are actives, neighbours in structure and some others; about 19% of the full set was active somewhere. Unless noted, the call rests on the fitted dose curve; in most records, active means well fitted curve in the direction sought with a large enough effect; inconclusive means small, poorly fitted or top-dose-only effect, or another doubt; inactive means no such curve, though single readings can be large; an effect the other way counts as inactive or inconclusive.

SMILES	TDP1 cell CPT	TGFb inhibitor	TDP1 inh	HepG2 tox-1	IL-1B inflam inh	TDP1 cell noCPT	TGFb CAGA inh	HepG2 tox-2	TGFb CCL64 inh	TGFb COP inh
COCCn1c(=O)c(-c2cc(F)cc(F)c2)nc2cnc(Oc3ccc(OC)cc3)nc21	-17.3%	nt	nt	nt	nt	?	nt	nt	nt	nt
COCCOC(=O)c1[nH]c2c(c1C)C(=O)CC(c1ccccc1)C2 (centres undefined)	0.651µM*	10µM*	0.0%	5.0%	36.4	0.92µM*	7.31µM*	-6.9%	6.51µM*	-18.7%
C/C(CC(=O)Nc1ccc(N(C)C)cc1)=N\NC(=O)c1cnccn1	-5.0%	-14.5%	5.3%	-1.2%	0.0	?	nt	nt	nt	nt
Cc1nc(-c2ccc(S(=O)(=O)Nc3ccc(S(N)(=O)=O)cc3)cc2)co1	?	4.6%	1.5%	-9.2%	0.0	12.9%	nt	nt	nt	nt
O=S(=O)(c1ccccc1)N1CCC[C@@]2(CCN(c3ncccn3)C2)C1	-5.0%	nt	nt	nt	nt	-19.5%	nt	nt	nt	nt
COc1ccc(C(=O)/C(C#N)=N/Nc2ccccc2[N+](=O)[O-])cc1	2.31µM*	1.12µM*	4.3%	-17.6%	-22.0	1.84µM*	10.3µM*	?	?	0.7%
O=C1c2cc(Cl)ccc2-c2c(O)cc(Cl)cc21	?	11.2µM*	nt	-15.4%	-74.4*	14.6µM*	11.6µM*	?	8.2µM*	27.0%
O=c1c2oc3ccccc3c2n(Cc2ccc(Cl)cc2)c(=O)n1Cc1ccccc1	?	6.3%	2.6%	-1.7%	nt	?	nt	nt	nt	nt
Cc1ccccc1CS(=O)(=O)CCC(=O)NCc1ccc(F)cc1Cl	-10.7%	9.2%	3.1%	3.4%	18.0	-0.2%	nt	nt	nt	nt
CC(=O)N1c2ccc(S(=O)(=O)N3CCC(C(=O)Nc4cccc(C(F)(F)F)c4)CC3)cc2CC1C (centres undefined)	16.4µM*	11.2µM*	4.2%	-19.0%	-4.9	?	16.4µM*	?	-22.8%	-7.7%
CC(C)(O)C(=O)O	nt	nt	3.7%	nt	nt	nt	nt	nt	nt	nt
Oc1c(Cl)cc(CN2CCOCC2)c2cccnc12	0.651µM*	2.51µM*	-3.7%[56.1 µM]	-49.1%	95.0	1.03µM*	?	?	?	5.5%
O=C(Nc1ccccc1)N1CC[C@@]2(CCCN(C(=O)c3cccc(F)c3)C2)C1	5.7%	nt	nt	nt	nt	-2.4%	nt	nt	nt	nt
Cc1ccc(-c2ccc(CN3C(C(C)C)C(=O)N(Cc4cn(CCC5OCCO5)nn4)CCS3(=O)=O)cc2)c(C)c1 (centres undefined)	9.2µM*	11.2µM*	nt	-76.4%	?	18.4µM*	23.1µM*	?	23.1µM*	-21.0%
O=C(COc1ccccc1)N[C@@H]1c2ccccc2CC[C@H]1OCc1ccccc1	?	15.8µM*	-6.6%[56.1 µM]	-23.0%	-10.2	25.9µM*	?	?	18.4µM*	35.8%

Assay outcomes: PubChem BioAssay, National Center for Advancing Translational Sciences (NCATS)
